Screens as filed in PubChem BioAssay.
An excerpt weighted towards active compounds, which were near 3.3% of everything screened.
CendR NRP1 mod: modulators of CendR peptide binding to NRP-1, primary screen, biochemical, fluorescence polarization, uHTS; inhibition, % at 25 µM; Neuropilin-1 (Homo sapiens), O14786; FAM-RPARPAR peptide binding to NRP-1; 0.85% of 360,000 active;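 active = inhibition or corrected inhibition above about 18%, plus a signal ratio from 0.5 to 1.5, limit read from the data, passing the limit was not always enough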
CTSL1 counter: Fasciola hepatica cathepsin L1 inhibitors, primary screen, counter-screen for PFM18AAP inhibitor project, biochemical, QFRET, fluorogenic peptide substrate. AID 1906, 2009. recombinant F. hepatica cathepsin L1, Z-Leu-Arg-MCA fluorescence. inhibition, % at 5.96 µM. 0.49% of 300,000 active;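 active = inhibition above the mean of all tested compounds plus 3 SD, set per screening campaign, cut at about 17% in these data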
PHOSPHO1 inh: PubChem AID 1565 | 1.1% of 290,000 active | inhibition, % at 13.3 µM | Phosphoethanolamine/phosphocholine phosphatase (Homo sapiens), Q8TCT1 | recombinant PHOSPHO1, absorbance phosphatase assay; in the data active = inhibition above about 60%
Rpn11 inh: Rpn11 (PSMD14) deubiquitinase inhibitors, primary screen, biochemical, fluorescence polarization, uHTS. 26S proteasome non-ATPase regulatory subunit 14 (Homo sapiens), O00487. human 26S proteasome, Ub4-pepOG fluorescence polarization; 20S core pre-blocked with epoxomicin. inhibition, % at 20 µM. 0.59% of 360,000 active. AID 588493, 2011;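 active = inhibition at 20 µM, scaled to each plate's controls, above about 33%, limit read from the data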
HNF4A DNA FP: change in binding of human HNF4A to DNA, primary screen, biochemical, fluorescence polarization, FITC-DNA; 0.3% of 360,000 active; 1 h; Hepatocyte nuclear factor 4-alpha (Homo sapiens), P41235; activity change, % at 10 µM; in the data active = activity change above about 30%, passing the limit was not always enough
TPT1 inhibitor: Candida albicans TPT1 enzyme inhibitors, primary screen, biochemical, fluorescence polarization | tRNA 2'-phosphotransferase TPT1 (Candida albicans SC5314) | recombinant caTPT1, FP RNA substrate dephosphorylation | inhibition, % at 5 µM | 0.81% of 300,000 active;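 active = inhibition above the mean of all tested compounds plus 3 SD, set per screening campaign, cut at about 24% in these data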
TPT1 inh confirm: Candida albicans TPT1 inhibitors, confirmation, biochemical, fluorescence polarization, triplicate; shares compounds with TPT1 inhibitor; recombinant caTPT1, RNase T1 coupled; inhibition, % at 5 µM; 74% of 2,400 active; AID 2149, 2009;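 active = inhibition above the primary screen limit, the mean inhibition of all tested compounds plus 3 SD, cut at about 25% in these data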
RNase T1 inh: RNase T1 inhibitors, counter-screen for TPT1 inhibitor project, biochemical, fluorescence polarization. shares compounds with TPT1 inhibitor. RNase T1 cleavage, 1536-well. inhibition, % at 5 µM. 83% of 2,400 active;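 active = inhibition above the solvent-only control well mean plus 3 SD, limit set per screening run, cut at about 23% in these data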;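 note: inhibitors block cleavage so intact labeled substrate keeps polarization high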
Rpn11 inh conf: Rpn11 (PSMD14) deubiquitinase inhibitors, confirmation, biochemical, fluorescence polarization, single concentration; shares compounds with Rpn11 inh; purified human 26S proteasome, Ub4-pepOG fluorescence polarization; proteasome pretreated with epoxomicin; inhibition, % at 20 µM; 29% of 1,900 active
MMP-2 counter: MMP-2 enzyme inhibition, confirmation, counter-screen for RPN11 inhibitor project, biochemical, fluorescence, single concentration | inhibition, % at 20 µM | recombinant MMP-2, FRET peptide cleavage fluorescence | shares compounds with Rpn11 inh | 4% of 1,900 active | AID 602330, 2012;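 note: human MMP-2 activated beforehand with APMA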
Target sequence (P08253 whole entry, looked up): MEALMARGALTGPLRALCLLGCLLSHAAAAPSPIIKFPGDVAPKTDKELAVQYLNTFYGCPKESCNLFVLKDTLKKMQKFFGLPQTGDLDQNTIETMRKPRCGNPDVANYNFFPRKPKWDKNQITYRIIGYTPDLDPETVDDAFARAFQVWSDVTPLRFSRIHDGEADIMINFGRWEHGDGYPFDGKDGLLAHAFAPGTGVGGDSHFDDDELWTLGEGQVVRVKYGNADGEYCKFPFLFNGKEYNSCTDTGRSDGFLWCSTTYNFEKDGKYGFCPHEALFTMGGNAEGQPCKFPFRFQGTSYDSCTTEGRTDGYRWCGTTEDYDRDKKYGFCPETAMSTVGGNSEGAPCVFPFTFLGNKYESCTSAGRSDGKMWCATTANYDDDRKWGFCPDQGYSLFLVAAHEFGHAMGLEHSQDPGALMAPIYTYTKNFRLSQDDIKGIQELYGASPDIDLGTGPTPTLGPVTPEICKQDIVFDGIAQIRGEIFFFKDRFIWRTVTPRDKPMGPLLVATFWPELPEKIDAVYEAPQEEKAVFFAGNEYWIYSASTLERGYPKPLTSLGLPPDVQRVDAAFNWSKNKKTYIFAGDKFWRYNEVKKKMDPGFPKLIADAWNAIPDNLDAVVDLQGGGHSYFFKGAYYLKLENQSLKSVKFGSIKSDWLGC
Thrombin inh: bovine thrombin protease inhibition, confirmation, counter-screen for Rpn11 inhibitor project, biochemical, fluorescence polarization, single concentration | shares compounds with Rpn11 inh | AID 602333, 2012 | inhibition, % at 20 µM | 13% of 1,900 active | bovine thrombin cleavage of Ub4-pepOG;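 active = mean inhibition at least 40% at 20 µM, or signal 3 deviations below plate average, so some actives read negative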
Large screens that a line does not name were inactive (follow-up assays come after a bar, where shown). Cut-off read from the data, not from the text of the source, unless noted: active = inhibition above about 40%; inactive = the rest.

COc1ccc(Nc2nc(N)nc(COc3ccc(OC)cc3)n2)cc1	none
O=C(NN1C(=O)/C(=C/C=C/c2ccco2)SC1=S)c1ccncc1	Rpn11 inh 77.4, TPT1 inhibitor 86.1 | TPT1 inh confirm 57.7 | RNase T1 inh 36.2 | Rpn11 inh conf 123.3 | MMP-2 counter 54.8 | Thrombin inh 54.0
N#CCCN(C(=O)COc1ccc(F)cc1Br)c1ccccc1F	none
O=C(Nc1ccc2ccccc2c1)c1onc2c1CCCC2	none
O=C1c2ccccc2C(=O)N1C1C=CC=CC=C1	none (no result: CTSL1 counter, PHOSPHO1 inh, TPT1 inhibitor)
Cc1ccc(CO/N=C\Cc2snc(Sc3ncc(C(F)(F)F)cc3Cl)c2C#N)cc1	PHOSPHO1 inh 95.4, Rpn11 inh 44.7, TPT1 inhibitor 35.2 | TPT1 inh confirm 27.0 | RNase T1 inh 34.1 | Rpn11 inh conf 60.1 | MMP-2 counter inactive | Thrombin inh 49.1
O=C1/C(=C/c2ccc(O)c(O)c2)Oc2cc(O)ccc21	Rpn11 inh 86.3, TPT1 inhibitor 43.9 | TPT1 inh confirm 57.7 | RNase T1 inh 66.7 | Rpn11 inh conf 49.0 | MMP-2 counter inactive | Thrombin inh inactive
COc1cc(/C=C2\NC(=S)N(C)C2=O)ccc1O	Rpn11 inh 73.1, TPT1 inhibitor 27.2 | TPT1 inh confirm 30.2 | RNase T1 inh 35.3 | Rpn11 inh conf 54.4 | MMP-2 counter 49.1 | Thrombin inh 42.5
COc1ccc2c(C)cc(SCC(=O)N3CCOCC3)nc2c1	Rpn11 inh 40.1, TPT1 inhibitor 72.5 | TPT1 inh confirm 61.2 | RNase T1 inh 72.6 | Rpn11 inh conf 40.8 | MMP-2 counter inactive | Thrombin inh inactive
O=C(NN1C(=O)/C(=C/C=C/c2ccccc2)SC1=S)c1ccncc1	Rpn11 inh 71.4, HNF4A DNA FP 78.6, TPT1 inhibitor 130.8 | TPT1 inh confirm 34.5 | RNase T1 inh 46.7 | Rpn11 inh conf inactive | MMP-2 counter inactive | Thrombin inh inactive
COc1ccc(C(=O)c2c(N)sc3c2CCN(C(=O)OC(C)(C)C)C3)cc1	Rpn11 inh 45, TPT1 inhibitor 30 | TPT1 inh confirm inactive | RNase T1 inh 22 | Rpn11 inh conf inactive | MMP-2 counter inactive | Thrombin inh inactive
O=c1/c(=C\c2ccc(O)cc2)sc2n1C(c1ccccc1)C(c1ccccc1)=NN=2 (centres undefined)	Rpn11 inh 81, HNF4A DNA FP 41, TPT1 inhibitor 62 | TPT1 inh confirm 65 | RNase T1 inh 76 | Rpn11 inh conf 95 | MMP-2 counter inactive | Thrombin inh 86
Cc1cccc(NC(=O)CNC(=O)CCc2nc3sc4c(c3c(=O)[nH]2)CCCC4)c1C	Rpn11 inh 122, TPT1 inhibitor 32 (no result: PHOSPHO1 inh) | TPT1 inh confirm 43 | RNase T1 inh 53 | Rpn11 inh conf 178 | MMP-2 counter inactive | Thrombin inh 85
C/C(=N\Nc1nc(-c2cc(C)ccc2C)cs1)c1cc2c(ccc3ccccc32)oc1=O	Rpn11 inh 46.5, TPT1 inhibitor 28.1 | TPT1 inh confirm 33.2 | RNase T1 inh 44.6 | Rpn11 inh conf inactive | MMP-2 counter inactive | Thrombin inh inactive
CN(C)CCNC(=O)c1ccc(Sc2ccc(Br)cc2)c([N+](=O)[O-])c1	none
COc1cc(C=CC(=O)c2cc(OC)c(OC)c(OC)c2)cc(OC)c1OC	none (no result: CTSL1 counter, PHOSPHO1 inh, TPT1 inhibitor)
COc1cc(OC)c(OC)cc1/C=C1\Oc2cc(OS(C)(=O)=O)ccc2C1=O	Rpn11 inh 96.7, HNF4A DNA FP 73.4, TPT1 inhibitor 75.0 | TPT1 inh confirm 71.5 | RNase T1 inh 77.7 | Rpn11 inh conf 69.2 | MMP-2 counter inactive | Thrombin inh inactive
CC(C)=CCC[C@H](C)C[C@@H]1CC2=C(C(=O)OC(C)(C)O2)[C@H](c2ccc(Cl)cc2)O1	none (no result: CTSL1 counter, PHOSPHO1 inh, TPT1 inhibitor)
COc1cc(/C=C2\SC(N)=NC2=O)cc(Cl)c1O	Rpn11 inh 114.0, TPT1 inhibitor 43.3 | TPT1 inh confirm 60.2 | RNase T1 inh 70.9 | Rpn11 inh conf 76.0 | MMP-2 counter inactive | Thrombin inh 57.3
CC(C)Oc1cc(F)ccc1-c1cc(C(=O)NCCCn2ccnc2)[nH]n1	none (no result: CTSL1 counter, PHOSPHO1 inh, TPT1 inhibitor)
Cc1ccc2c(c1)N1C(=O)c3ccccc3C1C1=C(CC(C)(C)CC1=O)N2 (centres undefined)	none
CCOc1ccc(S(=O)(=O)N(CC(=O)N/N=C/c2ccc(-c3ccc([N+](=O)[O-])cc3)o2)c2ccccc2)cc1	Rpn11 inh 58, TPT1 inhibitor 39 | TPT1 inh confirm 39 | RNase T1 inh 52 | Rpn11 inh conf 43 | MMP-2 counter 74 | Thrombin inh inactive
O=C(O)c1ccccc1N/N=C/C1=C(N2CCOCC2)C(=C\c2ccccc2)/CC1	Rpn11 inh 60, TPT1 inhibitor 25 | TPT1 inh confirm 93 | RNase T1 inh 102 | Rpn11 inh conf inactive | MMP-2 counter inactive | Thrombin inh inactive
COc1ccc(/C=C2\Oc3cc(OCC(=O)N4CCC[C@H]4C(=O)O)ccc3C2=O)c(OC)c1	Rpn11 inh 58.6, TPT1 inhibitor 35.4 | TPT1 inh confirm 80.9 | RNase T1 inh 91.5 | Rpn11 inh conf 142.1 | MMP-2 counter inactive | Thrombin inh 87.4
Cc1cc(C(=O)COC(=O)c2ccc(O)cc2)c(C)n1CCc1ccc(F)cc1	none
CCOC(=O)C1=C(N)n2c(s/c(=C\c3cccnc3)c2=O)=C(C(=O)OCC)C1c1cccnc1 (centres undefined)	none (no result: CendR NRP1 mod, CTSL1 counter, Rpn11 inh, HNF4A DNA FP, TPT1 inhibitor)
C[C@@H]1CN([C@@H](C)CO)C(=O)c2c(c3ccccc3n2C)-c2ccccc2CO[C@H]1CN(C)S(=O)(=O)c1ccc(C(F)(F)F)cc1	none (no result: CTSL1 counter, PHOSPHO1 inh, TPT1 inhibitor)
